# In PubChem BioAssay AID1159580 (chemical genetic matrix, 2015):
# Screen size: about 5,500 compounds; about 2,000 (36%) were called active. Roughly 18% stayed inconclusive and do not appear here. The list shows a part of the results. Values without a mark were called inactive. No stated cut-off is given here; in the data, active means normalized growth mostly below about 0.91 (no sharp cut-off); inconclusive means no clear call, values can overlap the other calls; inactive means mostly above about 0.92.
# Test: chemical genetic growth profiling, strain panel (AID 1159580);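 further: tested at 20 µM; growth read once vehicle control cultures reached saturation at 30 °C; 1 = growth at the plate median or of vehicle wells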
# Details: growth OD
smiles,measurement,setting,value
C#CCCCCCCCCCCCC(O)CC(O)CO (configuration not stated),normalized growth,"S. cerevisiae deletion strains, locus YJR075W, strain HOC1, stronger effect = lower value",0.987
same,normalized growth,"S. cerevisiae deletion strains, locus YKL009W, strain mrt4, stronger effect = lower value",1
same,normalized growth,"S. cerevisiae deletion strains, locus YKL068W, stronger effect = lower value",1.01
same,normalized growth,"S. cerevisiae deletion strains, locus YKL085W, strain MDH1 (second series), stronger effect = lower value",1.01
same,normalized growth,"S. cerevisiae deletion strains, locus YKL085W, strain MDH1, stronger effect = lower value",1.01
same,normalized growth,"S. cerevisiae deletion strains, locus YKL160W, strain elf1, stronger effect = lower value",0.97
same,normalized growth,"S. cerevisiae deletion strains, locus YKL190W, strain CNB1, stronger effect = lower value",0.999
same,normalized growth,"S. cerevisiae deletion strains, locus YKR001C, strain vps1, stronger effect = lower value",1
same,normalized growth,"S. cerevisiae deletion strains, locus YKR026C, strain gcn3, stronger effect = lower value",0.982
same,normalized growth,"S. cerevisiae deletion strains, locus YKR091W, strain srl3, stronger effect = lower value",0.979
same,normalized growth,"S. cerevisiae deletion strains, locus YLL001W, strain dnm1, stronger effect = lower value",0.961
same,normalized growth,"S. cerevisiae deletion strains, locus YLL026W, stronger effect = lower value",0.993
same,normalized growth,"S. cerevisiae deletion strains, locus YLL041C, strain sdh2, stronger effect = lower value",0.986
same,normalized growth,"S. cerevisiae deletion strains, locus YLR027C, strain aat2, stronger effect = lower value",0.986
same,normalized growth,"S. cerevisiae deletion strains, locus YLR039C, strain RIC1, stronger effect = lower value",1.08
same,normalized growth,"S. cerevisiae deletion strains, locus YLR058C, strain SHM2, stronger effect = lower value",1
same,normalized growth,"S. cerevisiae deletion strains, locus YLR102C, strain apc9, stronger effect = lower value",1.01
same,normalized growth,"S. cerevisiae deletion strains, locus YLR113W, strain HOG1, stronger effect = lower value",0.832 (active)
same,normalized growth,"S. cerevisiae deletion strains, locus YLR221C, strain rsa3, stronger effect = lower value",0.974
same,normalized growth,"S. cerevisiae deletion strains, locus YLR258W, strain gsy2, stronger effect = lower value",0.99
same,normalized growth,"S. cerevisiae deletion strains, locus YLR262C, strain YPT6 (second series), stronger effect = lower value",0.966
same,normalized growth,"S. cerevisiae deletion strains, locus YLR262C, strain YPT6, stronger effect = lower value",1.07
same,normalized growth,"S. cerevisiae deletion strains, locus YLR268W, strain sec22, stronger effect = lower value",1
same,normalized growth,"S. cerevisiae deletion strains, locus YLR320W, strain mms22, stronger effect = lower value",0.946
same,normalized growth,"S. cerevisiae deletion strains, locus YLR330W, strain CHS5, stronger effect = lower value",0.99
same,normalized growth,"S. cerevisiae deletion strains, locus YLR342W, strain FKS1 (second series), stronger effect = lower value",0.975
same,normalized growth,"S. cerevisiae deletion strains, locus YLR342W, strain FKS1, stronger effect = lower value",0.985
same,normalized growth,"S. cerevisiae deletion strains, locus YLR357W, strain rsc2, stronger effect = lower value",0.954
same,normalized growth,"S. cerevisiae deletion strains, locus YLR370C, strain arc18, stronger effect = lower value",0.985
same,normalized growth,"S. cerevisiae deletion strains, locus YLR371W, strain rom2, stronger effect = lower value",1.01
same,normalized growth,"S. cerevisiae deletion strains, locus YLR384C, strain iki3, stronger effect = lower value",0.98
same,normalized growth,"S. cerevisiae deletion strains, locus YLR418C, strain cdc73, stronger effect = lower value",1.02
same,normalized growth,"S. cerevisiae deletion strains, locus YML016C, strain PPZ1, stronger effect = lower value",1
same,normalized growth,"S. cerevisiae deletion strains, locus YML032C, strain rad52, stronger effect = lower value",1.02
same,normalized growth,"S. cerevisiae deletion strains, locus YML120C, strain ndi1, stronger effect = lower value",0.986
same,normalized growth,"S. cerevisiae deletion strains, locus YML124C, strain tub3, stronger effect = lower value",1.01
same,normalized growth,"S. cerevisiae deletion strains, locus YMR058W, strain fet3, stronger effect = lower value",0.991
same,normalized growth,"S. cerevisiae deletion strains, locus YMR078C, strain ctf18, stronger effect = lower value",1
same,normalized growth,"S. cerevisiae deletion strains, locus YMR125W, strain sto1, stronger effect = lower value",0.967
same,normalized growth,"S. cerevisiae deletion strains, locus YMR129W, stronger effect = lower value",0.988
same,normalized growth,"S. cerevisiae deletion strains, locus YMR205C, strain PFK2, stronger effect = lower value",0.962
same,normalized growth,"S. cerevisiae deletion strains, locus YMR223W, strain ubp8, stronger effect = lower value",1.01
same,normalized growth,"S. cerevisiae deletion strains, locus YMR231W, strain pep5, stronger effect = lower value",0.974
same,normalized growth,"S. cerevisiae deletion strains, locus YMR263W, strain SAP30, stronger effect = lower value",1
same,normalized growth,"S. cerevisiae deletion strains, locus YMR307W, strain GAS1, stronger effect = lower value",1.19
same,normalized growth,"S. cerevisiae deletion strains, locus YNL067W, strain RPL9B, stronger effect = lower value",0.987
same,normalized growth,"S. cerevisiae deletion strains, locus YNL071W, strain lat1, stronger effect = lower value",0.988
same,normalized growth,"S. cerevisiae deletion strains, locus YNL128W, strain TEP1, stronger effect = lower value",1.01
same,normalized growth,"S. cerevisiae deletion strains, locus YNL153C, strain GIM3, stronger effect = lower value",1
same,normalized growth,"S. cerevisiae deletion strains, locus YNL183C, strain NPR1, stronger effect = lower value",0.774 (active)
same,normalized growth,"S. cerevisiae deletion strains, locus YNL209W, strain ssb2, stronger effect = lower value",0.996
same,normalized growth,"S. cerevisiae deletion strains, locus YNL233W, strain BNI4, stronger effect = lower value",0.991
same,normalized growth,"S. cerevisiae deletion strains, locus YNL248C, strain rpa49, stronger effect = lower value",0.97
same,normalized growth,"S. cerevisiae deletion strains, locus YNL250W, strain rad50, stronger effect = lower value",1.03
same,normalized growth,"S. cerevisiae deletion strains, locus YNL271C, strain bni1, stronger effect = lower value",1.02
same,normalized growth,"S. cerevisiae deletion strains, locus YNL298W, strain CLA4, stronger effect = lower value",1.01
same,normalized growth,"S. cerevisiae deletion strains, locus YNL307C, strain MCK1, stronger effect = lower value",0.98
same,normalized growth,"S. cerevisiae deletion strains, locus YNL322C, strain KRE1 (second series), stronger effect = lower value",0.978
same,normalized growth,"S. cerevisiae deletion strains, locus YNL322C, strain KRE1, stronger effect = lower value",1
same,normalized growth,"S. cerevisiae deletion strains, locus YNR049C, strain mso1, stronger effect = lower value",0.992
same,normalized growth,"S. cerevisiae deletion strains, locus YNR052C, strain pop2, stronger effect = lower value",1.01
same,normalized growth,"S. cerevisiae deletion strains, locus YOL006C, strain TOP1, stronger effect = lower value",0.96
same,normalized growth,"S. cerevisiae deletion strains, locus YOL012C, strain htz1",0.976
same,normalized growth,"S. cerevisiae deletion strains, locus YOL147C, strain pex11, stronger effect = lower value",1
same,normalized growth,"S. cerevisiae deletion strains, locus YOR001W, strain rrp6, stronger effect = lower value",0.998
same,normalized growth,"S. cerevisiae deletion strains, locus YOR061W, strain CKA2, stronger effect = lower value",0.921
same,normalized growth,"S. cerevisiae deletion strains, locus YOR069W, strain VPS5, stronger effect = lower value",1
same,normalized growth,"S. cerevisiae deletion strains, locus YOR070C, strain gyp1, stronger effect = lower value",0.977
same,normalized growth,"S. cerevisiae deletion strains, locus YOR080W, strain dia2, stronger effect = lower value",0.994
same,normalized growth,"S. cerevisiae deletion strains, locus YOR083W, strain WHI5, stronger effect = lower value",0.95
same,normalized growth,"S. cerevisiae deletion strains, locus YOR106W, strain vam3, stronger effect = lower value",0.977
same,normalized growth,"S. cerevisiae deletion strains, locus YOR136W, strain idh2, stronger effect = lower value",0.998
same,normalized growth,"S. cerevisiae deletion strains, locus YOR144C, strain elg1, stronger effect = lower value",1.01
same,normalized growth,"S. cerevisiae deletion strains, locus YOR184W, strain ser1, stronger effect = lower value",1.01
same,normalized growth,"S. cerevisiae deletion strains, locus YOR231W, strain MKK1, stronger effect = lower value",0.851 (active)
same,normalized growth,"S. cerevisiae deletion strains, locus YOR265W, strain rbl2, stronger effect = lower value",0.99
same,normalized growth,"S. cerevisiae deletion strains, locus YOR270C, strain vph1, stronger effect = lower value",0.944
same,normalized growth,"S. cerevisiae deletion strains, locus YOR290C, strain snf2, stronger effect = lower value",0.948
same,normalized growth,"S. cerevisiae deletion strains, locus YOR316C, strain cot1, stronger effect = lower value",1.01
same,normalized growth,"S. cerevisiae deletion strains, locus YPL051W, strain arl3, stronger effect = lower value",0.989
same,normalized growth,"S. cerevisiae deletion strains, locus YPL055C, strain LGE1, stronger effect = lower value",0.994
same,normalized growth,"S. cerevisiae deletion strains, locus YPL078C, strain atp4, stronger effect = lower value",0.981
same,normalized growth,"S. cerevisiae deletion strains, locus YPL106C, strain sse1, stronger effect = lower value",0.981
same,normalized growth,"S. cerevisiae deletion strains, locus YPL240C, strain hsp82, stronger effect = lower value",0.998
same,normalized growth,"S. cerevisiae deletion strains, locus YPL241C, strain CIN2, stronger effect = lower value",1
same,normalized growth,"S. cerevisiae deletion strains, locus YPL256C, strain CLN2, stronger effect = lower value",0.881
same,normalized growth,"S. cerevisiae deletion strains, locus YPR119W, strain clb2, stronger effect = lower value",1.01
same,normalized growth,"S. cerevisiae deletion strains, locus YPR141C, strain kar3, stronger effect = lower value",1.04
same,normalized growth,"S. cerevisiae deletion strains, locus YPR163C, strain tif3, stronger effect = lower value",0.997
same,normalized growth,"S. cerevisiae deletion strains, locus YPR167C, strain met16, stronger effect = lower value",1.01
same,normalized growth,"S. cerevisiae deletion strains, strain wtn01, stronger effect = lower value",1.01
same,normalized growth,"S. cerevisiae strains, strain wild type, stronger effect = lower value",0.992
